# Records with an inconclusive call do not appear. Calls of active or inactive are those of the source. The calls were made as follows: active = hit-call score of the fitted dose curve at least 0.9, where 1 is the maximum; inactive = score below 0.9.
# Molecular target: human Cholecystokinin Receptor CCK2 (CCKB) Agonism, CCKBR (gene 887) (UniProt P32239)
# Assay: ERF_FR_GPCR_hCCKBR: Eurofins (ERF) G Protein-Coupled Receptor (GPCR) Radioligand Binding LeadHunter Assay for human Cholecystokinin Receptor CCK2 (CCKB) Agonism
# Procedure: ERF_FR_GPCR_hCCKBR is a biochemical, single-readout assay that uses extracted gene-proteins in a cell-free assay. Measurements were taken 1 hour after chemical dosing in a 96-well plate. See CCK2 (CCKB) Human Cholecystokinin GPCR Binding (Agonist Radioligand) Assay, Cerep.ERF_FR_GPCR_hCCKBR is an assay component calculated from the ERF_FR_GPCR_hCCKBR assay. It is designed to measure radioligand binding using a type of binding reporter as detected by scintillation counting with radiometry technology.Data from the assay component ERF_FR_GPCR_hCCKBR was analyzed at the assay endpoint, ERF_FR_GPCR_hCCKBR, in the positive analysis fitting direction relative to DMSO as the negative control and baseline of activity. Using a type of binding reporter, […] activity can be used to understand changes in binding as they relate to gene CCKBR. To generalize the intended target to other relatable targets, this assay endpoint is annotated to the gpcr intended target family, where the subfamily is cholecystokinin.
# Human cells are incubated for 60 minutes at room temprature with [125I]CCK-8s ligand (0.08 nM) and CCK-8s as control inhibitor.Test Sample Requirements: Minimum for 1) Screen: 60 ul of 10 mM stock -OR- 1 mg (pre-weighed) for 10 uM final testing. 2) Dose Response: 90 ul of 10 mM stock -OR- 1 mg (pre-weighed) for a top concentration at 10 uM.
# human Cholecystokinin Receptor CCK2 (CCKB) Agonism, CCKBR (gene 887), sequence (P32239 whole entry, looked up): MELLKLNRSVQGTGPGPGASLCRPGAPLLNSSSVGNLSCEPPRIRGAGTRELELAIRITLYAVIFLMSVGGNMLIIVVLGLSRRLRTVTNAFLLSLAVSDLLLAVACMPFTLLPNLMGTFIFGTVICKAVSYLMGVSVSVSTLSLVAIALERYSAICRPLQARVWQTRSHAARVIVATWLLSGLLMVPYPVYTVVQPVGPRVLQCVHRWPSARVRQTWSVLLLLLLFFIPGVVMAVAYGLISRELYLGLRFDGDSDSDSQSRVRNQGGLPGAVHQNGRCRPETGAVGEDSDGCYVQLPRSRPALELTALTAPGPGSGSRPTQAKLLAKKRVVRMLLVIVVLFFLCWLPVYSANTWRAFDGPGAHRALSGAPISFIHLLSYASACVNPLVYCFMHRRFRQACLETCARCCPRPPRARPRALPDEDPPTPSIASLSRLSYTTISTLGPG
row,SMILES,AC50
1,O=C(/C=C/c1ccc(O)cc1)CC(=O)/C=C/c1ccc(O)cc1,3.43 µM (active)

# — PubChem BioAssay AID2284151 (EPA ToxCast)
